# Compound activity (PubChem BioAssay)
# beta cell repl = inducers of MIN6 beta-cell proliferation, primary screen, ATP luminescence, uHTS; MIN6 cells proliferation, ATPlite luminescence, 48 h; cells starved in 0.2% serum; 100% = growth in 10% serum; proliferation, % at 10 µM; 330,000 tested, 0.29% active; AID 2380, 2010;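 active = compounds whose signal lies at least 3.5 SD above the mean of all wells on their plate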;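 also: 0% = DMSO-treated cells in low-serum medium and 100% = 10% serum control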
# hiPSC survival = enhancers of single-cell hiPSC survival, primary screen, ATPlite luminescence. 100% = ROCK inhibitor wells, 0% = DMSO. survival enhancement, % at 20 µM. 360,000 tested, 0.044% active. AID 602274, 2012; in the data active = survival enhancement above about 18%;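 also: cells exposed to compounds for 16 hours before the ATP read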
# ABCB6 inh MLPCN = ABCB6 transporter inhibitors, primary screen, K562-ABCB6 cells, flow cytometry, MLPCN library; ATP-binding cassette sub-family B member 6 (Homo sapiens), Q9NP58; K562-ABCB6 porphyrin accumulation, 1 h; active compounds read low; fluorescence ratio to DMSO, % at 10 µM; 360,000 tested, 0.19% active;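 active = fluorescence ratio to DMSO below 75%, the collection mean minus 3 SD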;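 also: signal is porphyrin accumulated inside mitochondria; 100% equals median channel fluorescence of DMSO control wells; lower ratio means ABCB6 inhibition with less porphyrin fluorescence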
# Target sequence (Q9NP58 whole entry, looked up): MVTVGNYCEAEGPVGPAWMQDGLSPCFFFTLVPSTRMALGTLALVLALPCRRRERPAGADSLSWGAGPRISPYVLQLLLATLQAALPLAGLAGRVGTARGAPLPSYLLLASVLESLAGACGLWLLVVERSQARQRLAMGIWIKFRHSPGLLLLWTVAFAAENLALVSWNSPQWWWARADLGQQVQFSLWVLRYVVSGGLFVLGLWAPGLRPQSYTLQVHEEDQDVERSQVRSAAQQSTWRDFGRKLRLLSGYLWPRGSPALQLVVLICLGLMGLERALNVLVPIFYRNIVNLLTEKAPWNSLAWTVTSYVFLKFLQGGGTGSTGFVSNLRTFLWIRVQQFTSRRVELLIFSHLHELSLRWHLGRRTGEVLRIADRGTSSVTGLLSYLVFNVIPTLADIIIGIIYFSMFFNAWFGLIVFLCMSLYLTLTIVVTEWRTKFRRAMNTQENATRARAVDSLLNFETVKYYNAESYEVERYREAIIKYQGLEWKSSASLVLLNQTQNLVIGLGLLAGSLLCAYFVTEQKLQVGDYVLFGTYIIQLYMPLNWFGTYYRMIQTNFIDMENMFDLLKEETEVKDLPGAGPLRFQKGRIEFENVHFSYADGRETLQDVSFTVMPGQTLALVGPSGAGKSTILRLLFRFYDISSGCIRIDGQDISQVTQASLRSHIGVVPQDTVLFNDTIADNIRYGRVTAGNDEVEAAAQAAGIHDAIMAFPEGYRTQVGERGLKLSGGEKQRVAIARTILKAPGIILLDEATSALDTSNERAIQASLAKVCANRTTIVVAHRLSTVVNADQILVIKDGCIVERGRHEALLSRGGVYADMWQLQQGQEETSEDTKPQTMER
# Cardio protect = cardioprotection against H2O2-induced cell death, primary screen, uHTS, H9c2 cells, ATPLite luminescence | H9c2 cardiomyocytes, H2O2 injury protection, 2 h | protection from H2O2 cell death, % at 20 µM | 360,000 tested, 0.63% active;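 active = compounds giving at least 50% protection of heart cells from peroxide-induced death in the single-dose screen, raw or plate-pattern-corrected value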;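 also: 0% = DMSO wells with peroxide and 100% = DMSO wells without peroxide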
# Myeloid diff 2 = induction of myeloid progenitor differentiation, primary screen, cell-based, flow cytometry, MLPCN library | ER-HoxA9 myeloid progenitors, lysozyme-GFP differentiation | calls only at 10 µM | 360,000 tested, 1% active;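 active = normalized GFP-positive differentiation at or above the plate's own cutoff, the solvent-only control mean plus 3 SD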;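 also: cells exposed to compound for four days before flow analysis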
# Numbers without * were called inactive; i = inactive; u = inconclusive; x = no result given; + = active, no number; ! = not active in a repeat. Only some compounds are listed: those with a hit (about 2.2% of all), similar ones and a draw of the others.
SMILES,beta cell repl,hiPSC survival,ABCB6 inh MLPCN,Cardio protect,Myeloid diff 2
CC(=C/c1ccc(C(C)C)cc1)/C=N/NC(=O)c1ccncc1,0,-2,96,58*,i
CC(c1ccccc1)N(NC(=O)C(O)(c1ccccc1)c1ccccc1)C(=O)c1ccccc1 (centres undefined),0.0*,9,82,0,i
COc1ccc2ccccc2c1/C=N/NC(=S)Nc1cc(S(=O)(=O)N2CCOCC2)ccc1N1CCOCC1,0,1,98,0,i
CCN(CC)C(=O)[C@H]1C[C@H](CC(=O)NCc2ccco2)C(=O)N2CCc3c([nH]c4cc(CCC(=O)N(C)C)ccc34)[C@]12C,x,0,105,6,i
O=C(N/N=C\c1cn(-c2ccccc2)nc1-c1ccccc1)c1ccc2c(c1)OCO2,-2,0,95,52*,i
CCOc1ccc(/C=N/Nc2cc(N3CCOCC3)nc(C)n2)c(O)c1,2,0,101,78*,i
CCOc1ccc(OCCC(=O)N2CCN(S(=O)(=O)c3ccc(OCC)cc3)CC2)cc1,-1,0,97,-5,i
O=[N+]([O-])c1ccc(COP(=O)(O)OCc2ccc([N+](=O)[O-])cc2)cc1,0,0,99,17,+!
CN(C)CCOC(c1ccccc1)c1ccccc1 (tested in a mixture with another compound),0,0,103,10,+
Cn1c(=O)c2c(nc(Br)n2Cc2ccc3ccccc3c2)n(C)c1=O,-4,0,92,87*,i
CCOC(=O)C1CCN(Cc2cc(=O)oc3c(C)c(C)ccc23)CC1,0,1,107,-13,+
CC1=CC(=C(C#N)C#N)C=C(C)N1Cc1ccccc1,-1,4,103,8,i
CC1=C(C(=O)OC(C)C)C(c2ccc(O)cc2)NC(=O)N1 (centres undefined),1,0,92,-2,i
CCCC(=O)NC(c1ccco1)c1cc([N+](=O)[O-])c2cccnc2c1O (centres undefined),-5,8,100,55*,+
CC1CCN(S(=O)(=O)c2ccc(NC(=O)Cn3nnc(-c4ccccc4)n3)cc2)CC1,-3,-1,100,-11,i
Oc1cccc(C(=S)N2CCCCC2)c1,-1,3,97,-3,i
CC1Cc2ccccc2N1S(=O)(=O)c1cccc(C(=O)c2nccn2C)c1 (centres undefined),-2,-4,102,-9,i
CC(C)c1ccc(OCC(=O)NCc2n[nH]c(=O)c3ccccc23)cc1,-3,1,96,31,i
Oc1cc2c(c(Cl)c1O)CCNCC2c1ccccc1 (centres undefined),-7,-2,95,68*,i
COc1cc(CN2CCCC(N3CCc4ccccc4C3)C2)c(Cl)cc1O (centres undefined),-2,0,98,0,i
O=C(CN1N=C(c2ccccc2)CCC1=O)NCCN1CCc2ccccc2C1,4.6*,-2,103,0,i
Cc1ncc(CO)c2c1Oc1nc(-c3ccccc3)nc(SCC(=O)N3CCCCC3)c1C2,0,1,94,74*,i
CN(C)c1ccc(C(C(=O)NCc2ccccc2)N(Cc2ccco2)C(=O)c2snc(C(N)=O)c2N)cc1 (centres undefined),x,-1,109,78*,i
Cc1cc(C2=NNC(=Nc3ccc(S(=O)(=O)N4CCOCC4)cc3)SC2)c(C)n1C,-4,0,99,-3,i
CCCn1c(NC(=O)c2cccc(S(=O)(=O)N3CCCC3)c2)nc2ccccc21,-5,-4,90,99*,i
SMILES,beta cell repl,hiPSC survival,ABCB6 inh MLPCN,Cardio protect,Myeloid diff 2
Cc1cc(C)c(S(=O)(=O)N2CCN(C(=O)N3CCCCC3)CC2)c(C)c1,1,0,97,-5,+
COc1ccc(N2CCN(C(=O)c3ccc(S(=O)(=O)N4CCCC4)cc3)CC2)cc1,1,1,97,2,i
CCOC(=O)C1CCN(CCC(=O)Nc2cccc(Cl)c2)CC1,-1,-1,95,0,i
COc1cc(/C=C/C(=O)Nc2ccc(OC)c(S(=O)(=O)N3CCOCC3)c2)ccc1OC(F)F,-2,1,94,-1,i
CC[C@@H]1C(c2ccccc2)=NN(c2ccccc2)[C@H]1C(=O)N1CCOC1=O,x,-3,108,-2,+
O=C(NCc1ccccn1)Nc1ccccc1,0,-1,97,9,i
O=C(Cn1nc(C(=O)O)c2ccccc2c1=O)Nc1cc(Cl)cc(Cl)c1,-1,0,103,0,i
COc1ccccc1C(=O)N1CCN(c2nc3cc(C)cc(C)c3cc2C#N)CC1,x,0,104,-4,i
COc1cc2c(cc1OC)C(C)N(CCN1C(=O)c3ccccc3C1=O)CC2 (centres undefined),-3,0,400,-1,+
CCC(CC)C(=O)Nc1c2c(nn1-c1ccc(OC)cc1)CS(=O)(=O)C2,-1,7,101,9,i
COc1ccc(N(C(=O)c2snc(C(N)=O)c2N)C(C(=O)NCc2ccccc2)c2ccc(O)cc2)cc1 (centres undefined),-3,0,97,4,i
CNc1ccc(-c2ccccc2OC)cn1,x,-1,110,0,i
COc1ccc(Cl)cc1C(=O)N1CCN=C1SC,-1,0,96,2,i
CCCCn1nc(C(=O)Oc2ccc3c(C)cc(=O)oc3c2)c2ccccc2c1=O,-1,3,99,52*,i
Cc1cc(C2CCCCC2)n(O)c(=O)c1,-8,0,93,69*,u
N#C/C(=C\C1=C(N2CCOCC2)C(=C/c2cccc([N+](=O)[O-])c2)/CC1)C(=O)Nc1ccccc1F,x,0,426,1,i
Nc1c(C(=O)Nc2ccc(S(=O)(=O)N3CCCC3)cc2)sc2nc3cc4c(cc3cc12)CCC4,x,3,147,-5,+
Oc1ccc2oc3c(c2c1/C=N/n1cnnc1)CCCC3,-3,-2,103,60*,i
Cc1ccc(NC(=O)CSc2nc(N)cc(N)n2)cc1S(=O)(=O)N1CCOCC1,1,1,99,-5,i
C=CCN1CCc2c(cc(O)c(O)c2Cl)C(c2ccccc2)C1 (centres undefined),-8,1,102,76*,i
Cc1ccc(-c2nc3cc(NC(=O)C(C)C)ccc3o2)cc1,-1,-2,94,-17,+
COc1ccc(-c2csc(NC(=O)c3ccc(OCC(=O)N4CCOCC4)c(OC)c3)n2)cc1OC,2,0,96,81*,i
N#Cc1c(C(F)(F)F)cc(-c2ccco2)nc1SCc1ccccn1,-1,3,151,-12,+
Cc1nn(-c2ccc(F)cc2)c2nc(N)c(C#N)c(-c3ccc(O)c(O)c3)c12,-7,2,95,77*,i
CCNC(=O)CN1C(=O)NC2(CCCCCC2)C1=O,-1,1,96,-1,i
